Consider 87 compounds from PubChem BioAssay AID651718 (The Scripps Research Institute Molecular Screening Center, 2012).

In all, about 360,000 compounds went through this assay and about 2,700 (0.75%) were called active. This is one part of a sample in which actives are shown more often than they occur. A number with no mark means an inactive call. Rule as the data show it: active = inhibition above about 4.5%; inactive = the rest.

The test has as its system Methionine sulfoxide reductase A (Bos taurus). The test can be described thus: inhibition of methionine sulfoxide reductase A – biochemical, absorbance, bovine, HTS, primary screen (AID 651718).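 Also: 0% = vehicle wells with enzyme and 100% = reference inhibitor wells.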 The following applies: purified bovine MsrA, absorbance read-out; at 15.5 µM; stronger effect = higher value.
Usually inhibition stands for the drop in the measured response relative to a control, in per cent. On to `CC(=O)Nc1ccc(S(=O)(=O)N(C)c2ccc(OCC(=O)OCC(=O)N3CCCCC3)cc2)cc1`, for which the inhibition was -0.39%.
Take `CCOC(=O)C1=CCC2C(=O)N(Cc3ccccc3)C(=O)C12` (configuration not stated): the inhibition is -0.57%.
`CN(Cc1ccccc1)C(=O)c1ccc(NC2=NC3CS(=O)(=O)CC3S2)cc1` (configuration not stated): the inhibition is 1.72%.
In the case of `CC(=O)N1N=C(c2ccccc2)OC1c1cccnc1` (configuration not stated), the inhibition was 0.4%.
Then `O=C(Cc1ccccn1)c1ccc(O)cc1O`, with 4.91% (active).
For the compound `Cc1nc2ccccc2n1C(=O)N1CCOCC1`, the inhibition is -0.3%.
For `COc1ccc(/C=N/n2nnnc2N)cc1OC`, the inhibition is 4.82% (active).
Then `COc1cccc(-c2ccc(SCC(=O)N3CCN(c4ccccc4)CC3)nn2)c1`, with -0.38%; and `C[C@H]1[C@H](c2ccccc2)Oc2cc(Br)ccc2S(=O)(=O)N1Cc1cccc(F)c1`, with -0.62%.
Then `CCCCC1S/C(=N/N=C/c2cccs2)NC1=O` (configuration not stated), with 0.75%.
The result for `Cc1ccc(C(=O)Nc2ccccc2-c2ccccc2)cc1S(=O)(=O)Nc1ccccc1` reads 4.76% (active); that for `COc1ccc(CN2CCCC(C(=O)N3CCCCC3)C2)cc1` (configuration not stated), -0.76%; that for `COC(=O)C1=C(C)N(Cc2ccccc2C(F)(F)F)C(=NCC2CC2)NC1c1cccc(Cl)c1` (configuration not stated), -2.13%.
As to `COc1cccc(-c2cc(CNC(=O)[C@@H](Cc3ccccc3)NC(=O)[C@H]3O[C@@H](n4cnc(C(N)=O)n4)[C@H](O)[C@@H]3O)no2)c1`, the inhibition was -0.49%.
The result for `COc1ccc(-c2ccc3c(n2)CCCN3S(=O)(=O)c2ccc(C)cc2)cc1` reads 1.35%.
Then `O=C(CNC(=O)c1cccs1)N/N=C/c1cccc(Br)c1`, with 0.52%; and `Nc1nnnn1CC(=O)N/N=C/c1ccc(-c2cccc(Cl)c2)o1`, with 5.41% (active); and `CC1CCCCN1S(=O)(=O)c1ccc(S(=O)(=O)N(CC(=O)Nc2ccccc2)Cc2cccs2)cc1` (configuration not stated), with -0.63%.
Then `O=C(N/C(=C\c1ccc([N+](=O)[O-])cc1)C(=O)N1CCOCC1)c1cccc(Br)c1`, with 2.94%.
On to `O=C(Nc1ccc(C(=O)O)cc1)/C(=C/c1ccc([N+](=O)[O-])cc1)NC(=O)c1ccccc1`, for which the inhibition is 5.97% (active).
Consider `COC(=O)[C@]12C[C@H](CC(=O)NCc3cccc(C(F)(F)F)c3)C(=O)N(Cc3ccc4c(c3)OCO4)C1=C[C@H](COCc1ccccc1)O[C@@H]2C`, for which the inhibition was 0.87%.
The result for `Cc1cc(C)c(S(=O)(=O)NCC(c2ccc3c(c2)OCO3)N2CCOCC2)c(C)c1` (configuration not stated) reads -0.85%; that for `CCc1nnc(NC(=O)/C=C/c2ccc(C)o2)s1`, 5.52% (active).
On to `O=C(NNC(=S)NC(=O)c1cn(-c2ccccc2)nc1-c1ccccc1)c1ccncc1`, for which the inhibition was 2.54%.
The result for `Cn1nc(C(F)(F)F)c2cc(C(=O)N3CCOCC3)sc21` reads -0.18%.
In the case of `O=C(CCNC(=O)c1ccccc1)NN=Cc1ccc(Br)o1`, the inhibition was 0.9%.
Then `COCCN(CCOC)S(=O)(=O)NC[C@H]1O[C@@H](n2cnc3c(N)ncnc32)[C@H](O)[C@@H]1O`, with -0.9%; and `CCOC(=O)C(C)n1cnc2scc(-c3ccc(C)c(C)c3)c2c1=O` (configuration not stated), with 8.45% (active); and `O=C1Nc2ccccc2C1=NN=Cc1ccco1`, with 0.16%.
Then `O=C1N=C(N2CCOCC2)S/C1=C\C=C/c1ccccc1`, with 3.23%.
The result for `Cc1cccc(N2CCN(c3ccc(C(N)=O)cc3[N+](=O)[O-])CC2)c1C` reads -0.25%; that for `Nc1nnnn1/N=C/c1cccs1`, 0.3%.
As for `Cn1c(=O)c2c(nc(N/N=C/c3cccs3)n2Cc2ccc(Br)cc2)n(C)c1=O`, the inhibition is -0.37%.
Then `Clc1cccc2c1C1CC2CCN1Cc1ccccc1` (configuration not stated), with -1.2%; and `CSc1ccc(/C=C2\NC(=O)NC2=O)cc1`, with 7.41% (active); and `COc1ccc2[nH]c(C(=O)N/N=C/c3cc(OC)c(OC)c(OC)c3)cc2c1`, with 6.03% (active).
The result for `CC1(C)CC(=O)C/C(=N\NC(=O)c2cccs2)C1` reads 0.04%.
For `Cc1cc(C)c2cc(C#N)c(N3CCNCC3)nc2c1`, the inhibition is 0.05%.
The result for `CCOC(=O)Cn1c2c(n(-c3ccc(F)cc3)c1=O)C=C(c1ccccc1)[C@@H](C)C(C(=O)N(C)C1CCCCC1)=C2` reads -0.4%; that for `COc1ccc(SSc2ccc(OC)cc2C(=O)O)c(C(=O)O)c1`, 3.29%.
In the case of `O=C(N/N=C/c1ccc(O)c(O)c1)C1c2ccccc2Oc2ccccc21`, the inhibition was 0.85%.
The result for `CCc1n[nH]c(=S)n1/N=C/c1c[nH]c2ccc(Br)cc12` reads 0.05%; that for `COc1ccc(N2C(=O)C3C(C2=O)C(C(=O)c2ccccc2)N2CCCC32)cc1` (configuration not stated), 1.03%; that for `Cc1ccc(C(=O)N/C(=C/C=C/c2ccccc2)C(=O)NCc2ccco2)cc1`, 3.44%.
Then `CCOC(OCC)c1ccc(/C=C\c2nccc(N)n2)cc1`, with 4.82% (active).
The result for `O=C(O)c1ccccc1NC(=S)NC(NC(=O)c1ccccc1[N+](=O)[O-])C(Cl)(Cl)Cl` (configuration not stated) reads 0.38%; that for `O=C(NCc1ccccc1)[C@H]1CCCN1C(=O)[C@@H]1CCCN1C(=O)c1ccc(Cl)cc1Cl`, -0.17%; that for `CCCCn1c(N)c(N(CCOC)C(=O)COc2c(C)cccc2C)c(=O)[nH]c1=O`, 0.79%.
On to `Cc1c(-c2ccccc2)cn2c1-c1ccc(C)n1CC2`, for which the inhibition was 2.59%.
Then `CN1/C(=C\C=C2\N=C(c3ccc(F)cc3)OC2=O)C(C)(C)c2ccccc21`, with 0.34%; and `CC(=NNC(=O)c1ccncc1)c1ccc(Cl)c(Cl)c1`, with -0.76%; and `COc1cccc(C2=CC(=O)C[C@H](c3ccc(F)cc3)C2)c1OC`, with 6.7% (active).
Then `CCOC(=O)C(=Cc1ccccc1)C(=O)c1ccccc1`, with 0.49%; and `COC(=O)C1=C(C)N(Cc2cccc(C(F)(F)F)c2)C(=NCc2ccccc2)NC1c1ccc(Cl)cc1` (configuration not stated), with -1.08%.
Then `COc1ccccc1C(=O)N/C(=C/c1ccco1)C(=O)Nc1ccc(C(=O)O)cc1`, with 3.68%; and `Nc1[nH]c(C(=O)c2ccccc2)c(-c2ccc(Cl)cc2Cl)c1C(=O)c1ccccc1`, with -0.16%; and `Cc1c(C(=O)N2CCCc3ccccc32)oc2ccccc12`, with 10.3% (active).
With `COc1ccc(S(=O)(=O)c2c[nH]c(=S)[nH]c2=O)cc1Cl`, the inhibition is 5.55% (active).
Then `CCC(Cc1ccccc1)NS(=O)(=O)c1ccc2c(c1)NC(=O)CS2` (configuration not stated), with -0.21%; and `COc1cc(Cl)c(S(=O)(=O)n2cnc(C)c2)cc1Cl`, with 0.89%; and `CC(=O)C1=C(C)N(Cc2ccc(Cl)cc2)C(=S)NC1c1ccc(F)cc1` (configuration not stated), with 0.08%.
`COc1ccc(/C=N\NC(=O)c2sc(N)nc2C)cc1OC`: the inhibition is 7.88% (active).
As to `Cc1ccc(C)c(CN2CCC(CNC(=O)C3CCCN(c4ncnc5c4nc4n5CCCCC4)C3)CC2)c1` (configuration not stated), the inhibition is 1.23%.
The result for `CN[C@H]1C[C@H]2c3[nH]c4c(-c5ccccc5)cccc4c3CCN2C(=O)[C@H]1[C@H](C)O` reads 0.9%.
Then `CC[C@H](C)[C@H]1CNC(=O)C(=O)N1CC1CCN(CCc2ccc(OC)c(OC)c2)CC1`, with -0.53%; and `Cn1c(=O)c2c(SCC(=O)N3CCOCC3)nc(C3CC3)nc2n(C)c1=O`, with -0.05%.
The result for `CCCCNC(=O)C(C)N(CCN(C)C)C(=O)CCCCCN1C(=O)NC(c2ccc(Cl)cc2)C(C(=O)OCc2ccccc2)=C1C` (configuration not stated) reads 1.77%; that for `COc1ccc(/C=N/Nc2ncnc3sc4c(c23)CCCC4)cc1O`, 4.5%; that for `CCN(CC)CCCC(C)n1c2nc(=O)[nH]c(=O)c-2nc2cc(Cl)ccc21` (configuration not stated), 14.4% (active).
On to `O=C(Cc1ccccc1)N/N=C/c1ccc(Cl)cc1Cl`, for which the inhibition was 0.83%.
The result for `COc1ccc(-c2ccccc2C2Cc3nnccc3CN2C(=O)Nc2ccccc2)cc1` (configuration not stated) reads 2.13%; that for `CCCCCCCCN1C(=O)[C@@H](CC(=O)NCc2ccccc2)C[C@@]2(C(=O)OC)C1=C[C@H](C(C)(C)C)O[C@@H]2C`, 0.32%.
The result for `COc1cccc2[nH]c(C(=O)NCCc3ccccc3)cc12` reads -0.25%; that for `COc1ccc(C(=O)NNC(=O)c2cnccn2)cc1[N+](=O)[O-]`, 3.54%.
The result for `O=C(N/N=C/C=C/c1ccco1)c1cccs1` reads 5.18% (active).
For the compound `CCOC(=O)c1ccc(NNC(C)=O)c([N+](=O)[O-])c1`, the inhibition was -0.39%.
The result for `COC(=O)c1sccc1N/N=C(\C)c1ccc(F)c(Cl)c1` reads -0.14%; that for `Cc1cc2c(=O)n(CC(=O)NCC(=O)Nc3ccc(C(C)C)cc3)cnc2s1`, -2.15%.
The result for `COc1ccc(C(=O)CSc2nc(C)cc(C)n2)cc1[N+](=O)[O-]` reads 11.2% (active); that for `COC(=O)C1=C(C)NC(=S)NC1c1ccc(OC)cc1` (configuration not stated), 0.87%; that for `Cc1c(C(=O)OCC(=O)N2CCCC2=O)oc2ccccc12`, -1.01%.
The result for `CC(C=Cc1ccccc1)=NNS(=O)(=O)c1ccc([N+](=O)[O-])cc1` reads 0.99%; that for `O=C(CSc1nnc(-c2cccnc2)n1Cc1ccco1)c1ccc(Cl)c(Cl)c1`, -1.02%; that for `CCCCCCc1cc2cc(-c3nnc(-c4cccc(OC)c4)o3)c(=O)oc2cc1O`, -0.59%.
In the case of `O=C(O)CC1S/C(=N\N=C/c2ccccc2O)N(c2ccc(O)cc2)C1=O` (configuration not stated), the inhibition is 4.57% (active).
Turning to `N#Cc1cccc(C(=O)NCC2CCN(C(=O)C(=O)c3cc4ccccc4o3)CC2)c1`, the inhibition is 1.67%.
Then `Cc1ccc(N2C(=O)C3C4C=CC(CC4)C3C2=O)cc1Br` (configuration not stated), with -0.75%.
